This passage reports Potency and outcome results from PubChem BioAssay (Tox21).

Results filed as inconclusive are left out. Active and inactive are the calls of the source. Unless noted, the call rests on the fitted dose curve; in most records, active means well fitted curve in the direction sought with a large enough effect in the repeat runs; inconclusive means weak or mixed curves; inactive means no such curve, though single readings can be large; an effect the other way counts as inactive or inconclusive.

The target in assay [1] is Thyrotropin receptor (Homo sapiens) (UniProt P16473). Nature of the assay: qHTS assay to identify small molecule antagonists of the thyroid stimulating hormone receptor (TSHR) signaling pathway (AID 1259385; calls by dose curve; further: nearly all actives have a fitted effect of over 20% in size; further: potency means the concentration at half of the fitted maximal effect). The gist of the method: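 TSHR-HEK293 cells were plated and held 18 h at 37C/5% CO2, then given compound plus Ro20-1724 and stimulated with TSH at 1.5 ng/mL final. After 30 min at room temperature, cAMP was detected with cAMP-d2/anti-cAMP-cryptate (1 h) by fluorescence.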

Assay [2] in a line: qHTS assay to identify small molecule agonists of the estrogen receptor alpha (ER-alpha) signaling pathway in the presence of an antagonist - cell viability counter screen (AID 1259386).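 Further: cells exposed to compounds for 22 h at 37 °C before the viability read; nearly all actives have a fitted effect of over 30% in size.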 Further: potency means the concentration at half of the fitted maximal effect. The gist of the method: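 Steps: 5-day stripped-FBS culture; seed and incubate 24hr; add ICI-182,780 (10.0nM final); pin 15-point compound titration; incubate 22hr at 37C; add CellTiter-Fluor at 21hr; read fluorescence.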
(In general: Quantitative high-throughput screening tests each substance at several concentrations.)

Assay [3] addresses Progesterone receptor (Homo sapiens) (UniProt P06401). The assay is described as follows: qHTS assay to identify small molecule agonists of the progesterone receptor (PR) signaling pathway (AID 1346784; calls by dose curve; further: nearly all actives have a fitted effect of over 30% in size). The method, boiled down:
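Seed PR-UAS-bla HEK 293T cells (2% charcoal-stripped FBS), incubate 6 hr at 37C; add compounds in DMSO, 16 hr at 37C; add LiveBLAzer B/G substrate, 2 hr RT; read fluorescence intensity.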

The nature of assay [4]: qHTS assay to identify small molecule antagonists of the progesterone receptor (PR) signaling pathway - cell viability counter screen (AID 1346798). Further: nearly all actives have a fitted effect of over 50% in size. Further: potency means the concentration at half of the fitted maximal effect. The method, boiled down: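 Measures cytotoxicity in parallel with the PR antagonist reporter read: HEK293T PR-UAS-bla cells get compound and R5020 for 16 hr, and remaining viable cells are quantified by CellTiter-Glo luminescence.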

A short description of assay [5]: qHTS assay to identify small molecule agonists of the progesterone receptor (PR) signaling pathway - cell viability counter screen (AID 1346799; calls by dose curve; further: nearly all actives have a fitted effect of over 45% in size; further: potency means the concentration at half of the fitted maximal effect). The gist of the method:
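Using the same plates as the PR reporter screen, HEK293T PR-UAS-bla cells received compounds for 16 hr at 37C and were then lysed with CellTiter-Glo; luminescence was read 30 min later at room temperature.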

The nature of assay [6]: qHTS assay to identify small molecule antagonists of the TGF-beta/Smad signaling pathway - cell viability counter screen (AID 1346824). Further: nearly all actives have a fitted effect of over 50% in size. The method, boiled down:
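SBE-bla HEK 293T cells were plated overnight at 37 C, then given compounds in DMSO plus TGF-beta1 (added as 0.25 ng/mL solution) for 5 hr. After the bla read, CellTiter-Glo was added to the same wells and luminescence read after 30 min at room temperature.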

Assay [7] is described as follows: qHTS assay to identify small molecule agonists of the TGF-beta/Smad signaling pathway - cell viability counter screen (AID 1346829). Further: top concentration of the series differs between compounds; nearly all actives have a fitted effect of over 45% in size. The gist of the method:
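In parallel with the Smad reporter read, viability of HEK 293T cells stably carrying SBE-bla is quantified by ATP luminescence following 5 hr compound treatment.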

A short description of assay [8]: qHTS assay to identify small molecule agonists of the TGF-beta/Smad signaling pathway (AID 1346859; active means well fitted activation curve with a large enough effect in the signal ratio in the repeat runs, not every such curve was filed as active; the % refers to the signal ratio; further: series mostly up to about 77 µM). The gist of the method:
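Beta-lactamase reporter activity downstream of Smad binding elements was measured in stably transfected HEK 293T cells; compounds were incubated for 5 hr, substrate for 2 hr at room temperature.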

Assay [9] addresses Thyrotropin-releasing hormone receptor (Homo sapiens) (UniProt P34981). Nature of the assay: qHTS assay to identify small molecule antagonists of the thyrotropin-releasing hormone receptor (TRHR) signaling pathway (AID 1346877; active means well fitted inhibition curve with a large enough effect in the repeat runs, not every such curve was filed as active; further: series mostly up to about 51 µM). The method, boiled down:
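Human TRHR in HEK293 cells; inhibition of the intracellular calcium rise triggered by 1 nM TRH was followed by fluorescence over 3 min. Compounds were run at 15 concentrations, three replicates each.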

Assay [10] deals with Progesterone receptor (Homo sapiens) (UniProt P06401). Nature of the assay: qHTS assay to identify small molecule antagonists of the progesterone receptor (PR) signaling pathway (AID 1346795; active means well fitted inhibition curve with a large enough effect in the signal ratio in the repeat runs, not every such curve was filed as active; the % refers to the signal ratio; further: potency means the concentration at half of the fitted maximal effect). The gist of the method: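 Screening used a GripTite HEK293T line with PR-responsive UAS-beta-lactamase. Cells were challenged with compound in the presence of 1 nM R5020 final for 16 hr at 37C; B/G FRET substrate, 2 hr room temperature, fluorescence.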
Progesterone receptor (Homo sapiens), sequence (P06401 whole entry, looked up): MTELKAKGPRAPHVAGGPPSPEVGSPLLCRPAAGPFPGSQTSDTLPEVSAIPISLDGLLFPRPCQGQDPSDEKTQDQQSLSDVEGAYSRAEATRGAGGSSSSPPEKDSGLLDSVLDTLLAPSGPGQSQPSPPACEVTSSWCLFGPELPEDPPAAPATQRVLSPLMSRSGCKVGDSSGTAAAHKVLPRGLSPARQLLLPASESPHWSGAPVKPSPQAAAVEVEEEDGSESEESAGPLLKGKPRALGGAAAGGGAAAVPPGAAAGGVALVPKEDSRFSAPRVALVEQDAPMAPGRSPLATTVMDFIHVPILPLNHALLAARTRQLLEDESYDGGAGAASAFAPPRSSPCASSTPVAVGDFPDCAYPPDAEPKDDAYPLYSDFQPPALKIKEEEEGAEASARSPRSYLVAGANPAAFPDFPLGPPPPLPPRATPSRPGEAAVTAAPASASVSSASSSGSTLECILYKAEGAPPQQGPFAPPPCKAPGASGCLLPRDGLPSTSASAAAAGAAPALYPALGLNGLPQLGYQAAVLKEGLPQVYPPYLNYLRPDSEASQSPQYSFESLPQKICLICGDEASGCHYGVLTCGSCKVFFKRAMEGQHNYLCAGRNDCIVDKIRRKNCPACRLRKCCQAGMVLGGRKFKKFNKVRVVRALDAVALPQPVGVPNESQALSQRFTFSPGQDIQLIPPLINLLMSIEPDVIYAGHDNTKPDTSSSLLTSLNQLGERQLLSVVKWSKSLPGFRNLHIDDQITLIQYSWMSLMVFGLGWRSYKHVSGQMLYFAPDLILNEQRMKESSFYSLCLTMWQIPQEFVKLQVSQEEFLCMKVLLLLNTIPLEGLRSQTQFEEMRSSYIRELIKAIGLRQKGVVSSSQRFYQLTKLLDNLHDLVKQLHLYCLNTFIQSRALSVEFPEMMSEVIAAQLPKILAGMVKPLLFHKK

Thyrotropin-releasing hormone receptor (Homo sapiens), sequence (P34981 whole entry, looked up): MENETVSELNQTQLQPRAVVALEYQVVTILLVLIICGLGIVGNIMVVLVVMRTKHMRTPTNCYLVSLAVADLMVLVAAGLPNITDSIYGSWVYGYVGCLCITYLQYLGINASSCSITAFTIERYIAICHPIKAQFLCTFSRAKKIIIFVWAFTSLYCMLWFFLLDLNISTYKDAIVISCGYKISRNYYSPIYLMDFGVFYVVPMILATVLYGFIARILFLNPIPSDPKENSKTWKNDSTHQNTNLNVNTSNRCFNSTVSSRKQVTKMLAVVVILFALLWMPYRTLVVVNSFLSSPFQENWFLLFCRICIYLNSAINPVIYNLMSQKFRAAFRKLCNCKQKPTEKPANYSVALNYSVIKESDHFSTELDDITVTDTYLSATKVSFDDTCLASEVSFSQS
Thyrotropin receptor (Homo sapiens), sequence (P16473 whole entry, looked up): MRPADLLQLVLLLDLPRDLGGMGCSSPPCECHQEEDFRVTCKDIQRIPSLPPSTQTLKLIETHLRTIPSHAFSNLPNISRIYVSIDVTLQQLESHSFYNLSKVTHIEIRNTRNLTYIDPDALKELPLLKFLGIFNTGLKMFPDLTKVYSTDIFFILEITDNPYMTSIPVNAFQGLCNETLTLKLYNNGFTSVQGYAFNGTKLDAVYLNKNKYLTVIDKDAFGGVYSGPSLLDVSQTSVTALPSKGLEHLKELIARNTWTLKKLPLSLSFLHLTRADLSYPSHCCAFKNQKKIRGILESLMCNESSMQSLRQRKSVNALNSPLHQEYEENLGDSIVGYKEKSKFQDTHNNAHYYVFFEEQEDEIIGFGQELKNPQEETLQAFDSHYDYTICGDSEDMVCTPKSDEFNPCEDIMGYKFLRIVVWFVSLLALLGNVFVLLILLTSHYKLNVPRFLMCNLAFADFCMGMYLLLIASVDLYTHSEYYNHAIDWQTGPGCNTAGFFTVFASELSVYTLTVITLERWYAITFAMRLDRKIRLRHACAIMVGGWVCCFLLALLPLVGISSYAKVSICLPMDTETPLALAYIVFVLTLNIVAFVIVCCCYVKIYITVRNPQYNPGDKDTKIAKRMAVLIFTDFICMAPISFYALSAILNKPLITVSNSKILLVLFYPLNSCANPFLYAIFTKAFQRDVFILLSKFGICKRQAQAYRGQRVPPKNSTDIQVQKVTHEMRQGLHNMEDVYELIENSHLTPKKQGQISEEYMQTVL

`COC(=O)[C@@H]1CC2=CC(=O)CC[C@]2(C)[C@@]23O[C@@H]2C[C@@]2(C)[C@@H](CC[C@@]24CCC(=O)O4)[C@H]13`: the Potency result in assay [1], in assay [2], in assay [3], in assay [4] and in [5] was “inactive” each time. The outcome in assay [6], in assay [7], in assay [8] and in assay [9] was inactive.
Consider `CNC(=S)NC`, for which the Potency result in assay [1], in assay [2] and in [3] was “inactive” each time. Further, in assay [5], the Potency was 7.7 µM (active). Besides, the outcome in [7], in [8] and in assay [9] was inactive.
For `O=C(CCCCCCC(=O)Nc1ccccc1)NO`, the Potency result in assay [1], in assay [2], in [3], in [4] and in assay [5] was “inactive” throughout. The call in assay [6], in assay [7], in assay [8] and in assay [9] was inactive.
In the case of `Brc1cc(-c2ccc(Br)c(Br)c2Br)cc(Br)c1Br`, the Potency entry in [1], in assay [2], in [3], in [4] and in [5] was “inactive” throughout. Besides, the call in assay [6], in assay [7], in [8] and in assay [9] was inactive.
On to `COC(=O)CC(=O)C(C)(C)C`, for which the Potency entry in assay [1], in assay [2] and in assay [3] was “inactive” throughout. The call in assay [6], in assay [7] and in assay [8] was inactive.
Consider `CCCCCCCCSCCO`, for which the Potency entry in [1], in assay [2], in assay [4] and in [5] was “inactive” in each case. For the same molecule, the molecule was called inactive in [6], in assay [7], in [8] and in [9].
On to `C[Si](NC1CCCCC1)(NC1CCCCC1)NC1CCCCC1`, for which the Potency entry in assay [1], in [2] and in assay [3] was “inactive” in each case. Further, the result in assay [6], in assay [7] and in [9] was inactive.
As for `O=C(O)c1c(O)c(-c2ccccc2)nc2ccccc12`, the Potency result in [1], in assay [2], in assay [3] and in [5] was “inactive” each time. The call in assay [7] and in assay [8] was inactive.
Consider `CCNC(=O)N1CCN(CCCC(c2ccc(F)cc2)c2ccc(F)cc2)CC1`, for which the Potency result in assay [1], in assay [3] and in [4] was “inactive” throughout. Also, in [2], the Potency is 23.7 µM (active). Also, the call in assay [6], in assay [7], in [8] and in assay [9] was inactive.
In the case of `CCC(C)(C)C1CCC(O)CC1` (stereo not drawn), the Potency result in assay [1], in [2], in assay [3], in [4] and in assay [5] was “inactive” each time. Also, the outcome in assay [6], in assay [7] and in assay [8] was inactive.
Take `CC(Cl)C(Cl)Cl` (stereo not drawn): the Potency entry in assay [1], in [2] and in assay [3] was “inactive” each time. The molecule was classed as inactive in [6], in assay [7] and in assay [9].
For the molecule `CCOC(=O)c1ccccc1C`, the Potency result in assay [1], in [2] and in assay [3] was “inactive” in each case. Also, in [4], the Potency is 15.4 µM (active). Further, the molecule was classed as inactive in assay [6], in assay [7], in assay [8] and in [9].
Regarding `COCCOC(=O)C1=C(C)NC(C)=C(C(=O)OC/C=C/c2ccccc2)C1c1cccc([N+](=O)[O-])c1` (stereo not drawn), the Potency result in assay [1], in assay [2] and in [3] was “inactive” each time. In addition, the Potency in assay [10] is 4.22 µM (active). The outcome in assay [7], in assay [8] and in [9] was inactive.
In the case of `O=C(N/N=C/c1ccc([N+](=O)[O-])o1)c1ccc(O)cc1`, the Potency result in assay [1], in assay [3] and in assay [4] was “inactive” each time. Also, the Potency in assay [2] was 29.8 µM (active). The molecule was classed as inactive in assay [6], in assay [7] and in [8].
Take `CN1CCN(CCCN2c3ccccc3Sc3ccc(S(=O)(=O)N(C)C)cc32)CC1`: the Potency was 29.8 µM (active) in assay [1], 13.3 µM (active) in assay [4] and 6.68 µM (active) in assay [5]. The Potency entry in assay [2] and in [3] was “inactive” each time. Besides, the result in assay [6], in [7] and in [8] was inactive.
For the molecule `CC(=N\O)/C(C)=N/O`, the Potency entry in [1], in assay [2] and in assay [3] was “inactive” in each case. For the same molecule, the molecule was called inactive in assay [6], in assay [7], in assay [8] and in [9].
Turning to `COCCOC`, the Potency result in [1], in assay [2], in [10] and in assay [4] was “inactive” in each case. The outcome in assay [6], in assay [7] and in assay [9] was inactive.
As to `CC(C)CCCC(=O)O`, the Potency result in [2], in [3], in assay [10], in [4] and in [5] was “inactive” each time. Moreover, the call in assay [6] and in assay [7] was inactive.
